Results filed as inconclusive are left out. Active and inactive are the calls of the source. The call rests on the fitted dose curve.

This experiment is described as follows: Confirmation Concentration-Response Assay for Identification of Small Molecule Agonists of Stat Signaling Pathway. The note with it: SIE-bla cells, IL-6 STAT beta-lactamase reporter, 5 h. From the text:
NIH Molecular Libraries Screening Centers Network [MLSCN] NIH Chemical Genomics Center [NCGC] MLSCN Grant: None NCGC Assay Overview: This assay is a retest of actives identified from the Stat signaling pathway assay (PubChem AID 446). The Stat assay is cell-based and measures Interleukin 6 (IL-6) mediated modulation of a beta-lactamase reporter gene controlled by a STAT inducible element (SIE-bla cells, Invitrogen). IL-6 is a cytokine that signals via the JAK/STAT pathway and is implicated in cancer and inflammation. SIE-bla cells are induced by IL-6 at 40 pM EC50 and inhibited by the pan JAK inhibitor, 2-(1,1-Dimethylethyl)-9-fluoro-3,6-dihydro-7H-benz[h]-imidaz[4,5-f]isoquinolin-7-one, at approximately 10 nM IC50. Plated cells were incubated overnight and on the following day, stimulated with 40 pM IL-6 for 5 hrs. The assay was stimulated with an EC50 of IL-6 to retest activators of STAT signaling.
NCGC Assay Protocol Summary: Cells were trypsinized, washed in assay medium (AM, OPTI MEM with 0.5% fetal bovine serum, 0.1 mM nonessential amino acids, 1 mM sodium pyruvate, 10mM HEPES pH 7.3, 100U/ml penicillin, and 100 ug/ml streptomycin) and suspended at […] in AM. Approximately 2500 cells in 5 uL/well was dispensed into 1536-well plates and the cells were incubated overnight at 37 C. 23 nL of compound were delivered by a pin tool and 1 uL of IL-6 (40 pM final concentration in AM) was added. After plates were incubated at 37 C for 5 hrs, 1uL of detector mix (LiveBLAzerTM, Invitrogen) was added, the plates incubated at room temperature for 2.5 hrs, and fluorescence intensity at 460 and 530 nm emissions was measured at 405 nm excitation by an Envision (Perkin Elmer).
For the compound `CN(C)c1ccc(-c2nn3c(-c4ccc(Cl)cc4)nnc3s2)cc1`, the Potency is 3.16 µM (active). As to `Cc1cc(=O)oc2c(CN3CCCCC3)c(O)c(Cl)cc12`, the Potency is 10 µM (active).

With `CC1CCN(c2oc(-c3ccccc3Cl)nc2C#N)CC1`, the Potency is 6.31 µM (active). The figure for `Cc1ccc(S(=O)(=O)N2CCN(c3nc(C(C)C)c4c(c3C#N)CC(C)(C)OC4)CC2)cc1` is 10 µM (active). In the case of `Cc1ccc(CNC(=O)c2cc3c(=O)n4ccccc4nc3n(CC3CCCO3)c2=N)cc1` (stereo unspecified), the Potency is 10 µM (active). The figure for `CCOC(=O)c1cc2c(=O)n3cccc(C)c3nc2n(C)c1=N` is 3.98 µM (active); for `Nc1ncnc2c1ncn2[C@@H]1O[C@H](COP(=O)(O)O)[C@@H](O)[C@@H]1O` it is 25.1 µM (active). For `CCN(CC)CCN1C(=O)c2cccc3cc(N)cc(c23)C1=O`, the Potency was 15.8 µM (active). Turning to `CCN(CC)CCC[C@H](C)Nc1c2ccc(Cl)cc2nc2ccc(OC)cc12`, the Potency is 12.6 µM (active). As to `CCNC(=O)c1cc2c(=O)n3cccc(C)c3nc2n(CCc2ccccc2)c1=N`, the Potency was 12.6 µM (active).

As for `COc1cccc2c1C(=O)c1c(O)c3c(c(O)c1C2=O)C[C@@](O)(C(=O)CO)C[C@@H]3O[C@H]1C[C@H](N)[C@H](O)[C@H](C)O1`, the Potency was 3.98 µM (active).
